This note sets out measurements from PubChem BioAssay (EPA / NIEHS).

Read-out in test [1]: NAD(P)H dehydrogenase [quinone] 1 (NQO1), NQO1 (gene 1728)
The experiment in a line: LTEA_HepaRG_NQO1: Life Technologies and Expression Analysis (LTEA) Assay for NAD(P)H dehydrogenase [quinone] 1 (NQO1) using HepaRG (AID 2283526). The conditions noted are these: mRNA level, 48 h; actives raise or lower the signal. The essentials: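 qRT-PCR read-out (Fluidigm TaqMan), normalized to three housekeeping genes, after 48 h chemical exposure of HepaRG cells. Concentrations: eight points, top 100 uM, half-log steps, 0.5% DMSO vehicle. Gain or loss of signal fitted relative to DMSO.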

Read-out in test [2]: Nuclear factor erythroid 2-related factor 2 (Homo sapiens) (UniProt Q16236)
The experiment in a line: LTEA_HepaRG_NFE2L2: Life Technologies and Expression Analysis (LTEA) Assay for Nuclear factor erythroid 2-related factor 2 (NFE2L2) Transcription Factor using HepaRG (AID 2283527). Particulars: mRNA level, 48 h; actives raise or lower the signal. The essentials: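 Human liver HepaRG line treated in duplicate for 48 h with an eight-point series topping at 100 uM. Gene expression of NFE2L2 by qRT-PCR, bidirectionally fitted against the vehicle control.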

Read-out in test [3]: succinate dehydrogenase complex iron sulfur subunit B (SDHB), SDHB (gene 6390)
Briefly: LTEA_HepaRG_SDHB: Life Technologies and Expression Analysis (LTEA) Assay for succinate dehydrogenase complex iron sulfur subunit B (SDHB) using HepaRG (AID 2283528). Particulars: mRNA level, 48 h; actives raise or lower the signal. The method, boiled down: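 SDHB transcript level read by TaqMan qRT-PCR, housekeeping-normalised (ACTB, GAPDH, POLR2A), after 48 h chemical treatment of plated HepaRG cells; eight concentrations top 100 uM, half-log steps, 0.5% DMSO, duplicates; fitted both directions against DMSO.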

Read-out in test [4]: Signal transducer and activator of transcription 3 (Homo sapiens) (UniProt P40763)
Briefly: LTEA_HepaRG_STAT3: Life Technologies and Expression Analysis (LTEA) Assay for Signal transducer and activator of transcription (STAT3) using HepaRG (AID 2283529). Particulars: mRNA level, 48 h; actives raise or lower the signal. The essentials: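 In this transcriptional endpoint, HepaRG cultures receive test chemicals at up to 100 uM for 48 h, tested in duplicate. STAT3 mRNA is normalized to ACTB, GAPDH and POLR2A.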

Read-out in test [5]: solute carrier (SLCO1B1), SLCO1B1 (gene 10599)
Briefly: LTEA_HepaRG_SLCO1B1: Life Technologies and Expression Analysis (LTEA) Assay for solute carrier (SLCO1B1) using HepaRG (AID 2283530). The conditions noted are these: mRNA level, 48 h; actives raise or lower the signal. The essentials:
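SLCO1B1 transcript read by qRT-PCR (Fluidigm arrays), normalized to three housekeeping genes, after 48 h chemical exposure of HepaRG cells; bidirectional concentration-response fitting versus 0.5% DMSO baseline. Eight-point half-log series, maximum 100 uM.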

Read-out in test [6]: sulfotransferase 2A1 (SULT2A1), SULT2A1 (gene 6822)
Briefly: LTEA_HepaRG_SULT2A1: Life Technologies and Expression Analysis (LTEA) Assay for sulfotransferase 2A1 (SULT2A1) using HepaRG (AID 2283531). The conditions noted are these: mRNA level, 48 h; actives raise or lower the signal. The essentials: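 HepaRG, 48 h chemical exposure, 8-pt half-log curve from 100 uM in 0.5% DMSO, duplicates. Readout: TaqMan qRT-PCR of SULT2A1 mRNA, housekeeping-normalized. Bidirectional fit vs DMSO baseline.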

Read-out in test [7]: Transforming Growth Factor (TGFA), TGFA (gene 7039)
Briefly: LTEA_HepaRG_TGFA: Life Technologies and Expression Analysis (LTEA) Assay for Transforming Growth Factor (TGFA) using HepaRG (AID 2283532). Particulars: mRNA level, 48 h; actives raise or lower the signal. The essentials:
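Gene expression of TGFA was quantified by qRT-PCR after human HepaRG cells were treated for 48 h with test chemicals (eight concentrations, highest 100 uM, 0.5% DMSO). Activity in either direction was fitted relative to DMSO.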

Read-out in test [8]: Transforming Growth Factor (TGFB1), TGFB1 (gene 7040)
The experiment in a line: LTEA_HepaRG_TGFB1: Life Technologies and Expression Analysis (LTEA) Assay for Transforming Growth Factor (TGFB1) Transporter using HepaRG (AID 2283533). The conditions noted are these: mRNA level, 48 h; actives raise or lower the signal. The method, boiled down:
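qRT-PCR readout of TGFB1 transcript in HepaRG lysates, normalized to three housekeeping genes; gain or loss of signal fitted relative to 0.5% DMSO vehicle. Exposure: 48 h, 8-point curve from 100 uM, duplicate wells.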

Read-out in another test: TIMP1, TIMP1 (gene 7076)
The experiment in a line: LTEA_HepaRG_TIMP1: Life Technologies and Expression Analysis (LTEA) Assay for TIMP1 using HepaRG (AID 2283534). Particulars: mRNA level, 48 h; actives raise or lower the signal. The essentials:
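HepaRG, 48 h exposure, 8-pt half-log series from 100 uM in 0.5% DMSO, duplicates; TIMP1 transcript by Fluidigm qRT-PCR, housekeeping-normalized; bidirectional curve fit vs DMSO baseline.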

Read-out in test [9]: Tumor necrosis factor receptor 1 (TNFRSF1A), TNFRSF1A (gene 7132)
Briefly: LTEA_HepaRG_TNFRSF1A: Life Technologies and Expression Analysis (LTEA) Assay for Tumor necrosis factor receptor 1 (TNFRSF1A) using HepaRG (AID 2283535). The conditions noted are these: mRNA level, 48 h; actives raise or lower the signal. The essentials:
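HepaRG, 48 h plating then 48 h chemical exposure, serum-free induction media; 8-pt CRC from 100 uM, half-log, 0.5% DMSO vehicle, duplicates. Readout: TaqMan qRT-PCR (Fluidigm), housekeeping-gene normalized; bidirectional fit vs DMSO.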

Read-out in test [10]: Thyroid Hormone Responsive (THRSP), THRSP (gene 7069)
The experiment in a line: LTEA_HepaRG_THRSP: Life Technologies and Expression Analysis (LTEA) Assay for Thyroid Hormone Responsive (THRSP) using HepaRG (AID 2283536). The conditions noted are these: mRNA level, 48 h; actives raise or lower the signal. The essentials:
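Cell model: human HepaRG, approx. 100,000 cells/well, 0.5% DMSO vehicle. Exposure lasts 48 h; phenobarbital 1 mM serves as induction positive control. Gene expression is measured by qRT-PCR against three endogenous control genes.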

Read-out in test [11]: Cellular tumor antigen p53 (Homo sapiens) (UniProt P04637)
The experiment in a line: LTEA_HepaRG_TP53: Life Technologies and Expression Analysis (LTEA) Assay for Tumor Protein P53 (TP53) using HepaRG (AID 2283537). Particulars: mRNA level, 48 h; actives raise or lower the signal. The method, boiled down: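 TP53 transcript measured by qRT-PCR, normalized to three housekeeping genes, after 48 h treatment of human HepaRG cultures with chemicals from 100 uM downward in half-log steps (0.5% DMSO vehicle, serum-free induction medium). Up- or down-regulation fitted against DMSO.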

Read-out in test [12]: UDP glucuronosyltransferase (UGT1A1), UGT1A1 (gene 54658)
Briefly: LTEA_HepaRG_UGT1A1: Life Technologies and Expression Analysis (LTEA) Assay for UDP glucuronosyltransferase (UGT1A1) using HepaRG (AID 2283538). The conditions noted are these: mRNA level, 48 h; actives raise or lower the signal. The method, boiled down:
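HepaRG, 48 h chemical exposure (top 100 uM, half-log 8-pt, 0.5% DMSO vehicle), duplicate wells; qRT-PCR (TaqMan, Fluidigm array) for UGT1A1 mRNA, housekeeping-normalized; bidirectional curve fit vs DMSO baseline.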

Read-out in test [13]: UDP glucuronosyltransferase (UGT1A6), UGT1A6 (gene 54578)
The experiment in a line: LTEA_HepaRG_UGT1A6: Life Technologies and Expression Analysis (LTEA) Assay for UDP glucuronosyltransferase (UGT1A6) using HepaRG (AID 2283539). Particulars: mRNA level, 48 h; actives raise or lower the signal. The method, boiled down: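 qRT-PCR readout of UGT1A6 mRNA (normalized to ACTB/GAPDH/POLR2A) in differentiated HepaRG cells after 48 h chemical exposure; 8 concentrations, top 100 uM, half-log steps, 0.5% DMSO. Bidirectional curve fit relative to DMSO baseline.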

Read-out in test [14]: X-box binding protein 1 (XBP1), XBP1 (gene 7494)
The experiment in a line: LTEA_HepaRG_XBP1: Life Technologies and Expression Analysis (LTEA) Assay for X-box binding protein 1 (XBP1) using HepaRG (AID 2283540). Particulars: mRNA level, 48 h; actives raise or lower the signal. The essentials: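 HepaRG, 48 h exposure, 8-pt half-log CRC top 100 uM, 0.5% DMSO vehicle, duplicates. Readout: TaqMan qRT-PCR of XBP1 mRNA, housekeeping-normalised (ACTB/GAPDH/POLR2A); bidirectional fit vs DMSO baseline.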

Test [15] in a line: LTEA_HepaRG_LDH_cytotoxicity: Cytotoxicity Assessment in the Life Technologies and Expression Analysis (LTEA) Assay (AID 2283563; active = hit-call score of the fitted dose curve at least 0.9, where 1 is the maximum). The method, boiled down:
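HepaRG (human liver line), 48 h exposure, 8-pt half-log series from 100 uM, 0.5% DMSO vehicle, duplicates. Read-out: LDH in spent medium. Positive-direction fit vs DMSO baseline.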

Test [16] is described as follows: ATG_XTT_Cytotoxicity: Cytotoxicity Assessment in the Attagene TRANS-FACTORIAL HepG2 Assay (AID 2283584; active = hit-call score of the fitted dose curve at least 0.9, where 1 is the maximum). The method, boiled down: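 XTT readout of cell number in transfected HepG2 cells, 24 h post-dosing; DMSO serves as negative control and baseline, with activity taken as loss of viability signal.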
Test [17] is described as follows: TOX21_p53_BLA_p2_viability: Viability Assessment in the Tox21 HCT-116 p53 Agonism Beta-lactamase Assay, Phase 2 (AID 2283591; active = hit-call score of the fitted dose curve at least 0.9, where 1 is the maximum;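 note: actives lower the ATP signal meaning cytotoxicity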). The essentials: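 HCT-116 p53-bla cells (4000/well) rested 5 h at 37C, then received compounds in DMSO (217-fold dilution) for 16 h at 37C, 5% CO2. After the CCF4 read, CellTiter-Glo was added; ATP luminescence was read after 30 min at room temperature.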

Test [18] deals with Cellular tumor antigen p53 (Homo sapiens) (UniProt P04637). Briefly: TOX21_p53_BLA_p2_ratio: Tox21 HCT-116 p53 Agonism Beta-lactamase Assay, Ratio, Phase 2 (AID 2283592; active = hit-call score of the fitted dose curve at least 0.9, where 1 is the maximum). The method, boiled down:
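Readout: blue/green (460/530 nm) FRET emission ratio after 2 h CCF4-AM loading at room temperature, excitation 405 nm. HCT116 p53 bla cells, 16 h compound exposure at 37C, 5% CO2; agonist direction fitted against DMSO baseline.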

A short description of test [19]: TOX21_p53_BLA_p3_viability: Viability Assessment in the Tox21 HCT-116 p53 Agonism Beta-lactamase Assay, Phase 3 (AID 2283593; active = hit-call score of the fitted dose curve at least 0.9, where 1 is the maximum;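 note: cells exposed to compound for 16 h before reading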). The essentials: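 HCT-116 cells (4000/well) rested 5 h at 37C, then got DMSO compounds by pin tool (217-fold dilution) for 16 h at 37C, 5% CO2. After the bla read, CellTiter-Glo was added and luminescence read at 30 min, room temperature.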

Records with an inconclusive call do not appear. Activity calls are given as the source filed them. Rule for the calls, unless noted: active = hit-call score of the fitted dose curve at least 0.9, where 1 is the maximum; inactive = score below 0.9.

Chain of Nuclear factor erythroid 2-related factor 2 (Homo sapiens) (Q16236 whole entry, looked up): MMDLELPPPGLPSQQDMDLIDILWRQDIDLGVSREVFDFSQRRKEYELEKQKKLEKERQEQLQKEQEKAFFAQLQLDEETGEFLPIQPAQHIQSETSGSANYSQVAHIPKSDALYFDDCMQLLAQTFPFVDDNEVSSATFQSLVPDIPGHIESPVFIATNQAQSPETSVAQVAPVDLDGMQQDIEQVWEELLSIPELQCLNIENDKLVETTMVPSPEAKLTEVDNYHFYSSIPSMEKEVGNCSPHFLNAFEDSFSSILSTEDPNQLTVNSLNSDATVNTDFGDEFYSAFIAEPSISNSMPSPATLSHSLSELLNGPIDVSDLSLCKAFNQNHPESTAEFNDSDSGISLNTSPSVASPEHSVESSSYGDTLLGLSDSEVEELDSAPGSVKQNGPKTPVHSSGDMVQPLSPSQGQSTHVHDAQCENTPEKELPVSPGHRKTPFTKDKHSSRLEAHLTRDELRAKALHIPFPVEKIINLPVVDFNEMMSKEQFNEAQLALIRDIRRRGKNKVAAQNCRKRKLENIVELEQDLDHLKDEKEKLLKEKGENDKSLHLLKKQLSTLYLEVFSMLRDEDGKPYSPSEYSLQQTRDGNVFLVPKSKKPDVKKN
Chain of Signal transducer and activator of transcription 3 (Homo sapiens) (P40763 whole entry, looked up): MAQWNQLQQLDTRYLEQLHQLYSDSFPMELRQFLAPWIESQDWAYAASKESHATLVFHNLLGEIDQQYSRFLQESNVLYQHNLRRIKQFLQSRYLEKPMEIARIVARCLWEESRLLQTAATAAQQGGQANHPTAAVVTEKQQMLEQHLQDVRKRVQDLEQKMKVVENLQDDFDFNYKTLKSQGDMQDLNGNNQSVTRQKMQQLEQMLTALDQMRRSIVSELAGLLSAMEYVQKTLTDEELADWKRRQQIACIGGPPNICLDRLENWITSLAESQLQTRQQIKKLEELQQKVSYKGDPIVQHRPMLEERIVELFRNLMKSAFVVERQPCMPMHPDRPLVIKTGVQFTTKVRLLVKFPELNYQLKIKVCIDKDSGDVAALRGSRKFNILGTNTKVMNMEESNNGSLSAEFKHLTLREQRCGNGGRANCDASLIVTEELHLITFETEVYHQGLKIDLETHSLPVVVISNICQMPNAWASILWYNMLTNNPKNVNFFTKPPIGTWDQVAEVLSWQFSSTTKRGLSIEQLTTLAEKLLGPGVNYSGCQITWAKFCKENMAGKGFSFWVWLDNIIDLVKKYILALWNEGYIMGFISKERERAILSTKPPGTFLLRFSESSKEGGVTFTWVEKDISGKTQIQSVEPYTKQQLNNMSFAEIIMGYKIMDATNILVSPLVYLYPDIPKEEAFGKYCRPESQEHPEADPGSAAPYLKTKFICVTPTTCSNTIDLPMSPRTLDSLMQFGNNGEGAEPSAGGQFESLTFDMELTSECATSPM
Chain of Cellular tumor antigen p53 (Homo sapiens) (P04637 whole entry, looked up): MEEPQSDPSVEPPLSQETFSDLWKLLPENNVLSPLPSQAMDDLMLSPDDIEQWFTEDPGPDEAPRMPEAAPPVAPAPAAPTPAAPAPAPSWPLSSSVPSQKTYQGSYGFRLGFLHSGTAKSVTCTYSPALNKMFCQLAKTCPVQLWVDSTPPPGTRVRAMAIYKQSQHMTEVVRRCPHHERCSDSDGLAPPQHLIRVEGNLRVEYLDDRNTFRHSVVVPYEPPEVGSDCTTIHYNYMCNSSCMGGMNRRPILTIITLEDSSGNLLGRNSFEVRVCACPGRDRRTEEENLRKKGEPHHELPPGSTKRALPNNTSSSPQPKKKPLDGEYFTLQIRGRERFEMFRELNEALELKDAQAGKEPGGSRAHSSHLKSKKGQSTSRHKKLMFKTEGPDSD

For orientation: AC50 means the midpoint of the concentration-response curve, whichever way the signal moves. On to `C#CC(C)(C)NC(=O)c1cc(Cl)cc(Cl)c1`, for which the compound was classed as inactive in test [1], in test [2], in test [3], in [4], in [5] and in test [6]. The outcome in test [7] is “inactive”; in test [8] it was “inactive”; with TIMP1, TIMP1 (gene 7076), “inactive”; in [9], “inactive”; in test [10], “inactive”; in [11], “inactive”. Also, the outcome in test [13], in [14], in [15], in [16], in [17] and in [18] was inactive. In test [19], the compound was classed as inactive. Further, the AC50 in [12] is 13 µM (active).

For `Cc1nn(-c2cc(NS(C)(=O)=O)c(Cl)cc2Cl)c(=O)n1C(F)F`, the compound was called inactive in [1], in test [2], in test [3], in test [4], in [5] and in [6]. Further, the outcome in test [7] was “inactive”; in [8] it was “inactive”; with TIMP1, TIMP1 (gene 7076), “inactive”; in test [9], “inactive”; in test [10] it was “inactive”; in test [11], “inactive”. Moreover, the outcome in [13], in test [14], in test [15] and in test [18] was inactive. In addition, the half-maximal activity concentration (AC50) in test [12] was 18.4 µM (active).

Consider `CNC(=O)ON=C(C)SC`, for which the compound was classed as inactive in test [1], in test [2], in test [3], in [4], in [6] and in test [7]. For the same compound, the outcome in [8] was “inactive”; in the test with TIMP1, TIMP1 (gene 7076) it was “inactive”; in [9], “inactive”; in test [10] it was “inactive”; in test [11], “inactive”; in [12] it was “inactive”. In addition, the outcome in [13], in test [14] and in test [15] was inactive.

Take `CCC(=NOC/C=C/Cl)C1=C(O)CC(C2CCOCC2)CC1=O` (stereo not given): the result in [1], in test [2], in test [3], in test [4], in [5] and in test [6] was inactive. Further, the outcome in test [7] was “inactive”; in test [8], “inactive”; with TIMP1, TIMP1 (gene 7076) it was “inactive”; in test [9] it was “inactive”; in test [10] it was “inactive”; in test [11], “inactive”. In addition, the compound was called inactive in test [12], in test [13], in test [14], in [15], in test [17] and in [19].
